Source: PubChem BioAssay (NCI)
About 83,000 compounds went through this panel and 20% of them were active in at least one assay; those are over-represented in the sample as a whole.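 Results are percent growth after 48 hours of single-concentration exposure. 100 means growth as in untreated cells, lower positive values show inhibition; negative values down to -100 show cell death.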 Values without a mark were called inactive. Activity calls are given as the source filed them. The calls were made as follows: active = growth percent below 10; inactive = the rest.

Experiments:
Experiment in all cases: NCI-60 one-dose screen, 48 h (100 = growth as untreated, 0 = no growth, -100 = all killed)
Settings in all cases: 10 µM unless noted
NCI-H23 lung = system: NCI-H23 lung
NCI-H226 lung = system: NCI-H226 lung
NCI-H322M lung = system: NCI-H322M lung
HOP-62 NSCLC = system: HOP-62 NSCLC
NCI-H460 lung = system: NCI-H460 lung
HOP-92 NSCLC = system: HOP-92 NSCLC
NCI-H522 lung = system: NCI-H522 lung
A549/ATCC NSCLC = system: A549/ATCC NSCLC
786-0 renal = system: 786-0 renal
COLO 205 colon = system: COLO 205 colon
DU-145 prostate = system: DU-145 prostate
K-562 leukemia = system: K-562 leukemia
MALME-3M melanoma = system: MALME-3M melanoma
MDA-MB-231 breast = system: MDA-MB-231 breast
RXF 393 renal = system: RXF 393 renal
SF-268 CNS = system: SF-268 CNS
SF-295 CNS = system: SF-295 CNS
SF-539 CNS = system: SF-539 CNS
UACC-257 melanoma = system: UACC-257 melanoma
M14 melanoma = system: M14 melanoma

| Compound | growth (NCI-H23 lung) | growth (NCI-H226 lung) | growth (NCI-H322M lung) | growth (HOP-62 NSCLC) | growth (NCI-H460 lung) | growth (HOP-92 NSCLC) | growth (NCI-H522 lung) | growth (A549/ATCC NSCLC) | growth (786-0 renal) | growth (COLO 205 colon) | growth (DU-145 prostate) | growth (K-562 leukemia) | growth (MALME-3M melanoma) | growth (MDA-MB-231 breast) | growth (RXF 393 renal) | growth (SF-268 CNS) | growth (SF-295 CNS) | growth (SF-539 CNS) | growth (UACC-257 melanoma) | growth (M14 melanoma) |
| --- | --- | --- | --- | --- | --- | --- | --- | --- | --- | --- | --- | --- | --- | --- | --- | --- | --- | --- | --- | --- |
| COc1ccc(-c2nnc(-c3ccc4c(c3)nc(-c3ccncc3)n4C3CCCCC3)o2)cc1 | 72.8% | 63.6% | 82% | 67.7% | 73.7% | 44.8% | 61.4% | 59.2% | 66.3% | 59.2% | 68.5% | 43.3% | 82% | 63.8% | 69.7% | 66.7% | 67.7% | 70.3% | 77.6% | 70.5% |
| C#COc1cccc(Nc2ncnc3ncc(NC(=O)CCl)cc23)c1 | 32.9% [6.25 µM] | 43.8% [6.25 µM] | 59.4% [6.25 µM] | -2.06% [6.25 µM] (active) | -5.59% [6.25 µM] (active) | 59.5% [6.25 µM] | -79.2% [6.25 µM] (active) | 23% [6.25 µM] | -69.6% [6.25 µM] (active) | -46.9% [6.25 µM] (active) | 8.37% [6.25 µM] (active) | 15.3% [6.25 µM] | 37.1% [6.25 µM] | -4.91% [6.25 µM] (active) | -12.9% [6.25 µM] (active) | -6.57% [6.25 µM] (active) | 33.5% [6.25 µM] | 0.882% [6.25 µM] (active) | 59.4% [6.25 µM] | 35.8% [6.25 µM] |
| C=C(C)[C@@H]1CC[C@]2(C)[C@H](CC=C3[C@@H]4[C@H](C)[C@@H](C)CC[C@]4(CO)CC[C@]32C)[C@@]1(C)CCCN | 60.9% | 84.5% | 43.7% | -63.1% (active) | -81.9% (active) | 4.6% (active) | -41.8% (active) | -31.6% (active) | 39.3% | -57.2% (active) | 28.4% | 1.75% (active) | -79.1% (active) | 3.87% (active) | 21.7% | 59% | 77.2% | 13% | -56.7% (active) | -46.2% (active) |
| C=C1C(=O)O[C@H]2[C@H]1CC/C(COC(=O)NCc1ccc(Cn3c(=O)sn(CCI)c3=O)cc1)=C\CC[C@@]1(C)O[C@@H]21 | 88.5% | 85.7% | 96.4% | 114% | 98.1% | -19% (active) | -92.8% (active) | 108% | 59.6% | -24.1% (active) | 17.2% | 0.268% (active) | -49.9% (active) | 61% | 0.0448% (active) | 71.7% | 106% | 78.8% | 45.9% | 15.7% |
| O=C(Nc1cccnc1Nc1ccc(F)cc1)c1cn(Cc2cccc(Oc3ccccc3)c2)nn1 | 74% | 76.6% | 78.9% | 84.7% | 80.4% | 84.8% | 64.7% | 61% | 79.2% | 91.6% | 84.5% | 18.8% | 60.9% | 61.1% | 74.2% | 54.8% | 67.7% | 63.7% | 87.4% | 37.1% |
| N#Cc1cccc(NC(=O)c2oc3ccccc3c2-c2cnn(-c3ccccc3)c2)c1 | 83.7% [50 µM] | 72.5% [50 µM] | 74.1% [50 µM] | 92.6% [50 µM] | 84.3% [50 µM] | -23.3% [50 µM] (active) | 59% [50 µM] | 81.4% [50 µM] | 85.7% [50 µM] | 91.8% [50 µM] | 105% [50 µM] | 4.93% [50 µM] (active) | 101% [50 µM] | 82.7% [50 µM] | 75.7% [50 µM] | 92.4% [50 µM] | 74% [50 µM] | 81.5% [50 µM] | 94.7% [50 µM] | 84% [50 µM] |
| CCOC(=O)c1cn2ncnc(Oc3ccc(NC(=O)NC4CCCCC4)c(Cl)c3)c2c1C | 68.8% | 92.6% | 85.2% | 79.9% | 96.4% | 86.8% | 67.1% | 58.7% | 81.6% | 96.9% | 96% | 82.6% | 58% | 58.2% | 83.8% | 84.9% | 96.7% | 51.2% | 90% | 83.9% |
| COc1ccc(/C=C2\C(=O)N=C3N2NC(c2cc(Br)ccc2O)C=C(C)N3c2ccccc2)cc1 (stereo not given) | 94.7% | 85.1% | 97.3% | 108% | 104% | 93.6% | 95.1% | 96% | 101% | 115% | 104% | 97.3% | 92.2% | 92.8% | 97.7% | 100% | 101% | 99.9% | 96.7% | 98.8% |
| COc1cc(CNS(=O)(=O)c2ccc(C)cc2)ccc1OCc1cn(-c2ccc(Br)cc2)nn1 | 103% | 93.5% | 101% | 92.4% | 110% | 112% | 91.8% | 99.5% | 109% | 120% | 104% | 94.3% | 104% | 103% | 97.1% | 93.8% | 97.2% | 107% | 110% | 106% |
| COc1cc(OC)cc(C2=C3CC[C@@H]4[C@H](CC[C@]5(C)C(=O)CC[C@@H]45)C3=CC3C(O)c4cccnc4N4C(=O)COC234)c1 (stereo not given in full) | 98.6% | 102% | 114% | 95.3% | 103% | 104% | 90.3% | 94.2% | 98.5% | 109% | 110% | 92.7% | 103% | 97.8% | 107% | 92.8% | 97.6% | 102% | 98.1% | 104% |
| COc1ccc2c(O)c(/C=C3\N=Nc4ncccc43)oc2c1C[C@H]1CCNC[C@H]1F | -3.41% (active) | 1.06% (active) | 9.44% (active) | 5.59% (active) | -26% (active) | 25.7% | -13.5% (active) | 0.136% (active) | -18.6% (active) | -51.8% (active) | 7.19% (active) | 1.73% (active) | -21.6% (active) | -6.95% (active) | -44.4% (active) | -5.68% (active) | 18.9% | -29.9% (active) | -6.32% (active) | -40.9% (active) |
| CCS/C(Nc1ccccc1)=C(\C#N)C(=O)N/N=C/c1ccc(Cl)cc1Cl | 41.3% | 37.7% | 70.9% | 36.7% | 8.05% (active) | 29.2% | 1.02% (active) | 38.3% | 31.8% | 28.4% | 20% | 7.35% (active) | 38.1% | 39% | 2.63% (active) | 34% | 17% | 4.25% (active) | 51.9% | 21% |
| Cc1ccc(-c2nn(-c3ccccc3)cc2C=C2C(=O)ON=C2C(C)C)cc1 | 89.2% | 95.3% | 91.2% | 88.6% | 80% | 86% | 74% | 86.8% | 78.7% | 114% | 88.1% | 34.2% | 85.2% | 97.3% | 89.9% | 94.8% | 96.8% | 83.6% | 96.4% | 65.8% |
| CCCCNc1ccc(C#N)c(OCCN(CC)CC)c1 | 92.8% | 88% | 100% | 101% | 104% | 94.4% | 92.8% | 101% | 112% | 100% | 113% | 86% | 109% | 99.3% | 103% | 103% | 107% | 111% | 114% | 104% |
| Cc1ccc(NC(=S)NNC(=S)NNc2ccccc2)cc1C | 99.9% | 99.7% | 85.5% | 106% | 96.3% | 55.4% | 86.3% | 101% | 114% | 107% | 77.9% | 8.18% (active) | 102% | 104% | 96.3% | 55.1% | 109% | 103% | 98.6% | 115% |
